Holding throughout (parameters): scale not given: direction of the effect not stated beside the values
The target of assay [1] is Protein translocase subunit SecA (Escherichia coli (strain K12)) (UniProt P10408). Description: Assay to Identify E. coli SecA ATPase Inhibitors. Format: functional. To be noted: 30 µM.
The target of assay [2] is T1, Ubiquitin-activating enzyme e1, putative (Leishmania donovani (strain BPK282A1)) (UniProt E9BSI1).
T1 sequence (whole entry): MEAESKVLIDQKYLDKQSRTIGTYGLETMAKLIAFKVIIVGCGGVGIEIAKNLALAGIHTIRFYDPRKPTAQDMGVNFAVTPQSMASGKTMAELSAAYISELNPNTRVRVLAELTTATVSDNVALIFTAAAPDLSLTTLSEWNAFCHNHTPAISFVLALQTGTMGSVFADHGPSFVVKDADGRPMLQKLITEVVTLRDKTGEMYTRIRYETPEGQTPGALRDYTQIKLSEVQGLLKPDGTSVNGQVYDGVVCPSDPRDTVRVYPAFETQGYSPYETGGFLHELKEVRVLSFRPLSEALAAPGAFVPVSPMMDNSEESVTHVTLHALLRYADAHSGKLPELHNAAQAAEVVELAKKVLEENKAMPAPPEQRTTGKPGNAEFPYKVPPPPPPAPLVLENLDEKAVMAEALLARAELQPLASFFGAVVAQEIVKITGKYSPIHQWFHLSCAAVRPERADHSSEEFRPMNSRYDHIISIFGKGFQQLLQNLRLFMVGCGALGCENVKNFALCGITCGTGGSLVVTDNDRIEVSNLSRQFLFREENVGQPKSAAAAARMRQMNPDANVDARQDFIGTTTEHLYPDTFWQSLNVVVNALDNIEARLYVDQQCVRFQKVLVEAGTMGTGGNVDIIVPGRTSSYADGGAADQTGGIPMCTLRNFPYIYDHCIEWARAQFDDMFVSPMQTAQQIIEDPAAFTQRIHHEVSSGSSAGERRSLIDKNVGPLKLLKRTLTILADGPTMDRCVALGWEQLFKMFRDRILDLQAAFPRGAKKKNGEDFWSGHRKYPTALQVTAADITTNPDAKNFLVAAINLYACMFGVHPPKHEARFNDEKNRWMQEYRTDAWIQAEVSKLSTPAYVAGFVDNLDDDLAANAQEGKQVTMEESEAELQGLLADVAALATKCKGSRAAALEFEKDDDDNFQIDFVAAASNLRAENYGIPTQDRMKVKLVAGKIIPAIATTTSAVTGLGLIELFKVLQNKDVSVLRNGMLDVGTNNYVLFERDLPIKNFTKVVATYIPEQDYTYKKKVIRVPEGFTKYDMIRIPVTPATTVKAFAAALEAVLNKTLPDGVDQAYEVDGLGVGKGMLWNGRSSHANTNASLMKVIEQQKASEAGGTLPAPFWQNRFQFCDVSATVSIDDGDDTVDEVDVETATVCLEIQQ
Description: Leishmania donovani Ubiquitin Activating Enzyme (LdE1). The conditions noted are these: 30 µM. Type of assay: functional.

For assay [3], the target named is AMP-activated protein kinase, AMPK (Homo sapiens) (UniProt P54646+O43741+P54619+Q9UGJ0+Q9Y478+Q13131+Q9UGI9). Description: AMP-dependent Kinase enzyme assay. An in vitro enzyme assay that detects ADP turnover that is directly proportional to AMPK activity. This uses naive AMPK that is activated during the assay with MK-8722. The conditions noted are these: 30 µM. Type of assay: functional.

In assay [4] the target is Sialic acid-binding Ig-like lectin 9 (Homo sapiens) (UniProt Q9Y336). Description: Hs-Siglec9 ALPHAscreen SOP 20170721. To be noted: 10 µM.
Chain of Sialic acid-binding Ig-like lectin 9 (Homo sapiens) (Q9Y336 whole entry): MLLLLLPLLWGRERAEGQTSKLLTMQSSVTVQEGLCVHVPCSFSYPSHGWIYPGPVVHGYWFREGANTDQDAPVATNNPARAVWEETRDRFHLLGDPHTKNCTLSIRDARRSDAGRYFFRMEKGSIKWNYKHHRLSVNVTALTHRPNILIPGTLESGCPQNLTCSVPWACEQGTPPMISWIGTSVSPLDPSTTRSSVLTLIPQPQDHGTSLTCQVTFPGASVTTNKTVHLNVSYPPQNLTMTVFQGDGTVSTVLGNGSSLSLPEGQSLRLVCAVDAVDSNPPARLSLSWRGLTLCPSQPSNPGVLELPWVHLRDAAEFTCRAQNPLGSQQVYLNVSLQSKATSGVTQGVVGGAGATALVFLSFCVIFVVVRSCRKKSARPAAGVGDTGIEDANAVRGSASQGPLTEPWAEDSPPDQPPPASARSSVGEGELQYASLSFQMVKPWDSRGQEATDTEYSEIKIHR
The test system of a further assay is Trypanosoma cruzi. Description: Trypanosoma cruzi phosphomannomutase and mannose-1-phosphate guanylyltransferase assay. Type of assay: functional. To be noted: 10 µM.
In assay [5] the target is T2, Arginase-2, mitochondrial (Homo sapiens) (UniProt P78540).
T2 sequence (whole entry): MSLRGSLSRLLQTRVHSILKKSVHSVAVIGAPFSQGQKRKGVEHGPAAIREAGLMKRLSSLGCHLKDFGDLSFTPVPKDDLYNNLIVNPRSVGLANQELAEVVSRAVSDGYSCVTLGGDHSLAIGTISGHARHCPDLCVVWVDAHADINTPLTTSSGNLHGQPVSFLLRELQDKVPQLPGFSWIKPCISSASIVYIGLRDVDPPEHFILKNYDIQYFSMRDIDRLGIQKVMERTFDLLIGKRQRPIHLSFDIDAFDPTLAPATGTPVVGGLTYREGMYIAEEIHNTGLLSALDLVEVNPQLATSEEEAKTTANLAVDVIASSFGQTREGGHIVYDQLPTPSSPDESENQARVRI
Description: in vitro enzyme assay to detect the production of urea directly proportional to the activity of Arginase II. Further: in the data most compounds retested in dose-response had high values. Format: functional. To be noted: 33.3 µM.

For assay [6], the target named is T3, Proteasome subunit beta (Trypanosoma cruzi) (UniProt O96673).
T3 sequence (whole entry): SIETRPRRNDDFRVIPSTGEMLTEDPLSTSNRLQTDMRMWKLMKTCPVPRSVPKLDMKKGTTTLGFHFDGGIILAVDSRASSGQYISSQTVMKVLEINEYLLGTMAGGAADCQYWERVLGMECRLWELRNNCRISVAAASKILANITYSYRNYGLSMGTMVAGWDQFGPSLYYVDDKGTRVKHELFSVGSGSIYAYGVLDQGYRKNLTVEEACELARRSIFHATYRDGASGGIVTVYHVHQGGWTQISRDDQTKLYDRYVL
Description: Trypanosoma cruzi proteasome chymotrypsin-like activity (TcProtChymo) assay. Further: in the data most compounds retested in dose-response had high values. Type of assay: functional. The conditions noted are these: 9.37 µM.

The species entered for a further assay is Homo sapiens. The assay is described as follows: To identify inhibition of the IFN signalling (Jak-Stat) pathway via expression of an eGFP reporter gene under the control of an IFN-stimulated response element (ISRE) containing MxA promoter. To be noted: 30 µM. Type of assay: functional.
Assay [7] deals with T4, Tyrosyl-tRNA synthetase, putative (Trypanosoma cruzi (strain CL Brener)) (UniProt Q4DSP6).
T4 sequence (whole entry): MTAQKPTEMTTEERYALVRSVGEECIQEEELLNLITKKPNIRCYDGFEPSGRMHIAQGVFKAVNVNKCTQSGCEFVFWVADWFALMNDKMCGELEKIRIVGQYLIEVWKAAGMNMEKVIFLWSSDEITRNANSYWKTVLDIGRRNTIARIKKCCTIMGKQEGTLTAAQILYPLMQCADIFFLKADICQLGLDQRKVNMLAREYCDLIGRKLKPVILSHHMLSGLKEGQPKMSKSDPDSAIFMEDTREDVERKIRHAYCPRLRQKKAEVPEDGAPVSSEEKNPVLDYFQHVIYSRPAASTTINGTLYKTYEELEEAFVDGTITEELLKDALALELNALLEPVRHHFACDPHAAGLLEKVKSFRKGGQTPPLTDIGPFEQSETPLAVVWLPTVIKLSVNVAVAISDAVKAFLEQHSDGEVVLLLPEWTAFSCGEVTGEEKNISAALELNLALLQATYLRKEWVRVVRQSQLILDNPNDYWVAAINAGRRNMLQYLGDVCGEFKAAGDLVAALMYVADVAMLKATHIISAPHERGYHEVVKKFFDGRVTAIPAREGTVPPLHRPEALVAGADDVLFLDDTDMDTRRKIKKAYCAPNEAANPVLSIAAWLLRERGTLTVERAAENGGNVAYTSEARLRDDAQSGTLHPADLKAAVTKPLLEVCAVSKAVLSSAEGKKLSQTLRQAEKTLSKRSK
The assay is described as follows: Trypanosoma cruzi tyrosyl tRNA synthetase (TcYRS) _High Tyrosine SOP. Further: in the data most compounds retested in dose-response had high values. Type of assay: functional. To be noted: 30 µM.

Assay [8] addresses T4, Tyrosyl-tRNA synthetase, putative (Trypanosoma cruzi (strain CL Brener)). Description: Trypanosoma cruzi tyrosyl tRNA synthetase (TcYRS) SOP. Format: functional. The conditions noted are these: 30 µM.
Assay [9] concerns the target Chromo domain-containing protein 1 (Saccharomyces cerevisiae (strain ATCC 204508 / S288c) (Baker's yeast)) (UniProt P32657). The assay is described as follows: ScCHD-1 Enzyme Inhibition Assay. Further: in the data most compounds retested in dose-response had high values. Type of assay: functional. To be noted: 30 µM.

For some of these results: Entries with a potency or affinity are not part of this list.

Chain of Chromo domain-containing protein 1 (Saccharomyces cerevisiae (strain ATCC 204508 / S288c) (Baker's yeast)) (P32657 whole entry, the tested form may be a part): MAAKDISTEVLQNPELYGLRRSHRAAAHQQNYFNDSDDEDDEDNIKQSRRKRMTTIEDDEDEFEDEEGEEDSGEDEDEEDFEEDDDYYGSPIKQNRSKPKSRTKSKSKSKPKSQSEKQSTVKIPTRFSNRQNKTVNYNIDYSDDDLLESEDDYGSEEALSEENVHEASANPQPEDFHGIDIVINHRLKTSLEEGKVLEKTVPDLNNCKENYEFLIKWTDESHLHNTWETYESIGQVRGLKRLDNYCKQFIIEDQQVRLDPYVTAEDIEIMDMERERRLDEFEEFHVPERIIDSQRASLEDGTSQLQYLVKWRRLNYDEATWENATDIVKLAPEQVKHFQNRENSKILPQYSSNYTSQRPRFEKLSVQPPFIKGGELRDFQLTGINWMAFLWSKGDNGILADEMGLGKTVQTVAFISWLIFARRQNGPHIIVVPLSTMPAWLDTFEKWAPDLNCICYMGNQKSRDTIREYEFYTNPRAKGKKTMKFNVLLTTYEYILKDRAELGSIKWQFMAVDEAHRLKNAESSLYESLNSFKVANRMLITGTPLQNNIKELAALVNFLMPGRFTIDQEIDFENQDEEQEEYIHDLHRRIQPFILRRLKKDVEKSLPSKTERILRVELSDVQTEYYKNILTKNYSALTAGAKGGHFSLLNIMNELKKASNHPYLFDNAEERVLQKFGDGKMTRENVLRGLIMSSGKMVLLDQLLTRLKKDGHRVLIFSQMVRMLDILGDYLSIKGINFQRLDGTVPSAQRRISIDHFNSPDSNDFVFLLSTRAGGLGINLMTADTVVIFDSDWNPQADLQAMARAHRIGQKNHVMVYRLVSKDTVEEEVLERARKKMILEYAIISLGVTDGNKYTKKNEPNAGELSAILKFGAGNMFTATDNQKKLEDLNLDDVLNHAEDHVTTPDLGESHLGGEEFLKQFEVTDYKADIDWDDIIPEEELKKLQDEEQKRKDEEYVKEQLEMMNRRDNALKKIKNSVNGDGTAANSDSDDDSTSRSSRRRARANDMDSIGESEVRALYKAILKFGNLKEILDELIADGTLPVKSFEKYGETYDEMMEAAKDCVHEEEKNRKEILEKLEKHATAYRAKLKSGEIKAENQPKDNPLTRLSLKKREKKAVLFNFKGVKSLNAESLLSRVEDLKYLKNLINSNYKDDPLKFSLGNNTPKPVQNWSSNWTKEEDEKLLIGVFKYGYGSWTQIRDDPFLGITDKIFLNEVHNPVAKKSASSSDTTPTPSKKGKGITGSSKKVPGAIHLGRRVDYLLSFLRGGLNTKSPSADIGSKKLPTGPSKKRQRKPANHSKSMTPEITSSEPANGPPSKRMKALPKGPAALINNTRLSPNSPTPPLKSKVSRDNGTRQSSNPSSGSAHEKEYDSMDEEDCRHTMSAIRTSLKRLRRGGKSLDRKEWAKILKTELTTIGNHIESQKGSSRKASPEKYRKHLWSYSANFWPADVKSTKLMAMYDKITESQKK
Chain of Protein translocase subunit SecA (Escherichia coli (strain K12)) (P10408 whole entry): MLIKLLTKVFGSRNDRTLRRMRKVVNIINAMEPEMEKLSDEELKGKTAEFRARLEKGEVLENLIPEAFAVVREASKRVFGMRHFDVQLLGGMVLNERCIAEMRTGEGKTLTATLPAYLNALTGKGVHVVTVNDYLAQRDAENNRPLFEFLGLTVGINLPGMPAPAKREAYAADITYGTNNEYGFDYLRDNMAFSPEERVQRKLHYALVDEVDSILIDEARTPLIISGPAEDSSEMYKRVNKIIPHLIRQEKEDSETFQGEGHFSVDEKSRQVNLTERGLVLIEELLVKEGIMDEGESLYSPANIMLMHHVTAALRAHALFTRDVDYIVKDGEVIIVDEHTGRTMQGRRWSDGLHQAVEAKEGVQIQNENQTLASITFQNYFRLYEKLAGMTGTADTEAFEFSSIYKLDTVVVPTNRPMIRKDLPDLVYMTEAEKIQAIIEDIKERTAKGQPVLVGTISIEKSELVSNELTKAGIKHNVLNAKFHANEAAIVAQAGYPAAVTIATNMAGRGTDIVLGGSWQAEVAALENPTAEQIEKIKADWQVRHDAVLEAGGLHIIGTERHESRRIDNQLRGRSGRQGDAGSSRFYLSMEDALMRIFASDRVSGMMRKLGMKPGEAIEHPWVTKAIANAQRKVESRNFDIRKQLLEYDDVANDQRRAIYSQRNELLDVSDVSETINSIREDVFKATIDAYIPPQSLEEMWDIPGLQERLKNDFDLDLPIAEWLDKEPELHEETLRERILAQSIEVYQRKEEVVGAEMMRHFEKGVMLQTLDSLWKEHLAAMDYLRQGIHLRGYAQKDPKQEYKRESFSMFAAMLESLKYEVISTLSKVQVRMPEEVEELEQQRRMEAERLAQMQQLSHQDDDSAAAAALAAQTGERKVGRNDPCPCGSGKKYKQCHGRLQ

In the case of `O=C(NCC1CCN(C(=O)c2ccoc2)CC1)c1ccccc1Br`, the Percent Effect was -6.61% in [1]; 5.48% in assay [2]; 3.13% in [3]; -5.78% in assay [4]; -4.7% with Trypanosoma cruzi; -0.455% in [5]. The Percent Effect is 15.6% in assay [6]; -0.0227% in the assay listed under Homo sapiens; 3.23% in [7]; 5% in assay [8]; -4.05% in [9].

In the case of `Cc1nc(CN2CCCN(C(=O)C(C)OCC3CC3)CC2)cs1` (stereo unspecified), the Percent Effect in [1] is -1.24%; in assay [2], 3.8%; in assay [3], 0.098%; in assay [4], 0.839%; in the assay with Trypanosoma cruzi it was 3.38%; in [5], 0.215%. The Percent Effect is 10.6% in [6]; 4.67% in the assay filed under Homo sapiens; 3.12% in assay [7]; 2.53% in [8]; -18.2% in [9].

In the case of `COc1cc(C2CC(=O)Oc3cc(C)[nH]c(=O)c32)ccc1OC(F)F` (stereo unspecified), the Percent Effect was -2.55% in assay [1]; 17.3% in assay [2]; -1.47% in [3]; -4.76% in assay [4]; -5.3% with Trypanosoma cruzi; -6.16% in [5]. For the same compound, the Percent Effect in [6] is 19%; in the assay filed under Homo sapiens it was 7.6%; in [7], 3.17%; in assay [8] it was 12.8%; in [9], -13%.

For `CCOc1ccccc1OC1CCN(C(=O)c2cc[nH]n2)CC1`, the Percent Effect was -5.63% in assay [1]; 13.2% in assay [2]; 8.96% in assay [3]; -2.66% in assay [4]; -4.13% with Trypanosoma cruzi; 4.21% in [5]. For the same compound, the Percent Effect in assay [6] is 12.4%; in the assay listed under Homo sapiens, 26.7%; in [7] it was 2.45%; in assay [8], 7.32%; in assay [9], -7.55%.

Take `COc1ccc(C2Nc3ccccc3C3=NCCCN32)cc1OC` (stereo unspecified): the Percent Effect in assay [1] was -5.46%; in [2] it was -2.67%; in assay [3] it was 8.31%; in [4], -1.83%; in the assay with Trypanosoma cruzi it was -0.787%; in [5] it was -1.63%. For the same compound, the Percent Effect in assay [6] was -2.91%; in the assay filed under Homo sapiens, 11.5%; in assay [7] it was 0%; in [8] it was 1.28%; in [9], -8.33%.

In the case of `COc1ccccc1OCCN1CCCC(c2noc(C3CC3)n2)C1` (stereo unspecified), the Percent Effect in [1] is -3.76%; in assay [2], 0%; in [3], -2.32%; in [4] it was -0.399%; in the assay on Trypanosoma cruzi it was -2.24%; in assay [5], 3.12%. Moreover, the Percent Effect was 5.41% in [6]; -3.11% in the assay listed under Homo sapiens; 2.73% in assay [7]; 6.17% in [8]; -4.48% in assay [9].

`Cc1nn(C)c(N2CCOCC2)c1CNC1CCN(C(C)(C)C)CC1`: the Percent Effect in assay [1] was -2.55%; in [2], 20.2%; in assay [3], -9.63%; in [4] it was -2.51%; in the assay with Trypanosoma cruzi it was -1.42%; in assay [5] it was -0.38%. Further, the Percent Effect in assay [6] was 13.5%; in the assay filed under Homo sapiens it was 10.5%; in [7], 5.42%; in assay [8], 16.5%; in [9] it was -4.24%.

`O=C(c1ccc(C2CCCO2)s1)N1CCN(c2ccccc2F)CC1` (stereo unspecified): the Percent Effect in assay [1] was -2.34%; in assay [2], 16.2%; in assay [3] it was -2.01%; in assay [4] it was 21.1%; in the assay with Trypanosoma cruzi, 3.67%; in [5], 30%. The Percent Effect in assay [6] is 14.1%; in the assay filed under Homo sapiens, -6.24%; in [7], 5.82%; in assay [8], 14.6%; in [9], -4.16%.

In the case of `COc1ccc(-n2ccc(C(=O)N3CCC(C(N)=O)C3)n2)cc1` (stereo unspecified), the Percent Effect was -7.71% in [1]; 8.11% in assay [2]; -1.34% in assay [3]; 6.17% in assay [4]; -4.55% in the assay on Trypanosoma cruzi; 1.29% in assay [5]. Also, the Percent Effect in [6] was -1.44%; in the assay listed under Homo sapiens, 16.4%; in assay [7], 2.97%; in assay [8], 3.66%; in assay [9], -1.19%.

As to `Cc1cnn(CC2CCCCN2C(=O)c2ccc3nnc(C)n3c2)c1` (stereo unspecified), the Percent Effect in assay [1] was 3.48%; in [2], 13%; in assay [3], -0.0421%; in [4], -9.14%; in the assay on Trypanosoma cruzi, -4.6%; in assay [5], -1.9%. For the same compound, the Percent Effect in [6] was 15.9%; in the assay filed under Homo sapiens, 21%; in assay [7], 5.71%; in assay [8], 18.8%; in assay [9], -5.8%.

Turning to `Cc1n[nH]c(C2CN(C(=O)c3cc(C4CC4)[nH]n3)CCO2)n1` (stereo unspecified), the Percent Effect in [1] is -3.77%; in assay [2] it was 13%; in assay [3] it was 3.73%; in assay [4] it was 15.3%; in the assay with Trypanosoma cruzi, -0.0979%; in assay [5], 0.632%. The Percent Effect was 9.78% in assay [6]; -11% in the assay filed under Homo sapiens; 5.71% in [7]; 11.8% in assay [8]; -11.2% in [9].

(Values after ChEMBL document CHEMBL3988442, “University of Dundee, Small-Polar-MMV Screening Library” (2021).)
